# Data: PMC7862700, “An all-to-all approach to the identification of sequence-specific readers for epigenetic DNA modifications on cytosine”
# Columns and labels:
# Assay in all cases: DAPPL (digital affinity profiling via proximity ligation, sequencing); 10 mM Tris-HCl pH 7.5, 50 mM NaCl, 1 mM DTT, 4% glycerol, room temperature, 30 min; GST-TFs on glutathione beads, 16-mer random dsDNA library, 0.1% formaldehyde crosslink after washing; high values mean tight binding
# FLI1 = molecular target: T1, FLI1 (Homo sapiens, UniProt Q01543 1-452); conditions: protein: recombinant; tags: N-terminal GST; dsDNA, one strand shown
# T1 sequence: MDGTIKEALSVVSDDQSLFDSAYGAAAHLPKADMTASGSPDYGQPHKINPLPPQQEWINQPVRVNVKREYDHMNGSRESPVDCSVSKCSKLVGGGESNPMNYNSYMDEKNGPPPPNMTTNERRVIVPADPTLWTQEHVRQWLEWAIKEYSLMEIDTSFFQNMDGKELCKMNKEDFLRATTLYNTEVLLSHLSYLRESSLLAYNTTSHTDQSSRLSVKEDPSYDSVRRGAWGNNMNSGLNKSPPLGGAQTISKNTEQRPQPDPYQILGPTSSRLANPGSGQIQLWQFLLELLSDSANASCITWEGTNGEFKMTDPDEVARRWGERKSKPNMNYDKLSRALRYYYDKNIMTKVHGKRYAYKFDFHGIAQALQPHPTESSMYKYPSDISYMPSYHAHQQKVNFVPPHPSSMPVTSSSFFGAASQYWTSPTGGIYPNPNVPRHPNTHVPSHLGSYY
# In short: (§1)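 A tag-only sample was pooled with DNA-barcoded human transcription factors that had been expressed in yeast as GST fusions and captured on glutathione beads. The pools were incubated for 30 min at room temperature with 200 nmole of a random double-stranded 16-mer DNA library in Tris/NaCl/DTT/glycerol buffer, then washed, crosslinked with 0.1% formaldehyde, proximity-ligated (BsaI/T4 ligase, 1 h, 37 °C), PCR-amplified and sequenced on an Illumina NextSeq500. Binding signal is each hexamer's read frequency for a factor divided by its frequency for the tag-only sample.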
# ELK1 = molecular target: T2, ELK1 (Homo sapiens, UniProt P19419 1-428); conditions: protein: recombinant; tags: N-terminal GST; dsDNA, one strand shown
# T2 sequence: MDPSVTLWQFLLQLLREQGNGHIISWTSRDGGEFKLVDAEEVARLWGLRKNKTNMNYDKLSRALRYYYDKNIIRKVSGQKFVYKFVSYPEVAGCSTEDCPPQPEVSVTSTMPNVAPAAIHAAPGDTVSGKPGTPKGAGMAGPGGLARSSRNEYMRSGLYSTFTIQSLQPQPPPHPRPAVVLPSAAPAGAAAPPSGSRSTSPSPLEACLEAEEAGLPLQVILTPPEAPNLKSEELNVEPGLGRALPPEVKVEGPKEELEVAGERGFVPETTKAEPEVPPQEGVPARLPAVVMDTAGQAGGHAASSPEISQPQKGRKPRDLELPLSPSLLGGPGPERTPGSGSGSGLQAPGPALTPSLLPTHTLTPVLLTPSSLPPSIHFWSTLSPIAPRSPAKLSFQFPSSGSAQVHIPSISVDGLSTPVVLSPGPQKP
# In short: as §1
# GABPA = molecular target: T3, GABPA (Homo sapiens, UniProt Q06546 1-454); conditions: protein: recombinant; tags: N-terminal GST; dsDNA, one strand shown
# T3 sequence: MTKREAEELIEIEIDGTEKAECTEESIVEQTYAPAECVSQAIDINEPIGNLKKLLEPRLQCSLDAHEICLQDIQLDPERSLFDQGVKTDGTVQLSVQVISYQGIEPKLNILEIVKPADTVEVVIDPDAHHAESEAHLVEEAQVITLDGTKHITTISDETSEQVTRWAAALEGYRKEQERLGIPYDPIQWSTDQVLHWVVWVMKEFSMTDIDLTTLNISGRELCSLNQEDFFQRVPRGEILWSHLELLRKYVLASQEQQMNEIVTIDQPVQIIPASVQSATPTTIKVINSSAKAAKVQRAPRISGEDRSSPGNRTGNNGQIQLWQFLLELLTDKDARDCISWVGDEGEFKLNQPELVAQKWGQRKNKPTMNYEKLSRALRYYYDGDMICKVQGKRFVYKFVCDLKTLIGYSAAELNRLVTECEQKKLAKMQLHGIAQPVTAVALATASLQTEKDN
# In short: as §1
# ERG = molecular target: T4, ERG (Homo sapiens, UniProt P11308 1-479); conditions: protein: recombinant; tags: N-terminal GST; dsDNA, one strand shown
# T4 sequence: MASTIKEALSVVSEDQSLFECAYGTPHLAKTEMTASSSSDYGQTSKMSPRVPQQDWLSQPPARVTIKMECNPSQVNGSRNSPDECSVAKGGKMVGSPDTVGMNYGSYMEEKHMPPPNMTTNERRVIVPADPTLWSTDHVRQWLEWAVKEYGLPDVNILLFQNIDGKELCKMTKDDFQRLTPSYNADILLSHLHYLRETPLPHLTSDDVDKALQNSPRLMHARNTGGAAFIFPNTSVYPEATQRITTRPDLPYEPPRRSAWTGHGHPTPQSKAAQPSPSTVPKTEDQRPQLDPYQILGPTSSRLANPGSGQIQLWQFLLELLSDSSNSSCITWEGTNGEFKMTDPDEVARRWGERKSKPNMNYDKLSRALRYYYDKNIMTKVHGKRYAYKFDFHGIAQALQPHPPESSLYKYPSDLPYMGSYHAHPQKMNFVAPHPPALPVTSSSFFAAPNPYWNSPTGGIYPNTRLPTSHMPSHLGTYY
# In short: as §1
# ELF1 = ELF1 (Homo sapiens, UniProt P32519 1-619); conditions: protein: recombinant; tags: N-terminal GST; dsDNA, one strand shown
# Sequence of ELF1 (P32519 whole entry): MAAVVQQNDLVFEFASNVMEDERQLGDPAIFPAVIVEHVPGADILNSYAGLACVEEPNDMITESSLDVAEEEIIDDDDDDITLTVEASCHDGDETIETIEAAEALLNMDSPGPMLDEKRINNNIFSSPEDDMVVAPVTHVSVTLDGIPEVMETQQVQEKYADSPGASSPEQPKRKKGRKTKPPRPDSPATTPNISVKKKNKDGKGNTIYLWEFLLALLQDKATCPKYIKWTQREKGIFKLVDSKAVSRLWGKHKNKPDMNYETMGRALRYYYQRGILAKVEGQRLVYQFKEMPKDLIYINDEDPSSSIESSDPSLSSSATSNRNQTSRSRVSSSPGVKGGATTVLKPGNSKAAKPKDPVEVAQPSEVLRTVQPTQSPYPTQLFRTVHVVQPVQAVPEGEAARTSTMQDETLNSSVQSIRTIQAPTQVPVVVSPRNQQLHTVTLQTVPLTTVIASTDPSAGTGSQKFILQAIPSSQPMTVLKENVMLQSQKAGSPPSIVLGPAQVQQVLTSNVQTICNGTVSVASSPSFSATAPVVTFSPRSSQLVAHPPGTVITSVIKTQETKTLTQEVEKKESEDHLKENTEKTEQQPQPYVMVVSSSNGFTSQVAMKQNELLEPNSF
# In short: as §1
# EHF = molecular target: T5, EHF (Homo sapiens, UniProt Q9NZC4 1-300); conditions: protein: recombinant; tags: N-terminal GST; dsDNA, one strand shown
# T5 sequence: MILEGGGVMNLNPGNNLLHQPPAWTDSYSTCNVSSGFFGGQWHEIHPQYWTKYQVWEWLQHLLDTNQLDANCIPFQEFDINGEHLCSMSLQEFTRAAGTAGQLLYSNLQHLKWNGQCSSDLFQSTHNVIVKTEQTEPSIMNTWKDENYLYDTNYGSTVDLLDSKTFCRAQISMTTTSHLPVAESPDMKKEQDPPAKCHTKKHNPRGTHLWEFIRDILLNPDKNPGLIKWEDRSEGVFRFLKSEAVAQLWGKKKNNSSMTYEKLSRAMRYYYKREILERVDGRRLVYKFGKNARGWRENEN
# In short: as §1
# SPI1 = SPI1 (Homo sapiens, UniProt P17947 1-270); conditions: protein: recombinant; tags: N-terminal GST; dsDNA, one strand shown
# In short: as §1
# SPIB = SPIB (Homo sapiens, UniProt Q01892 1-262); conditions: protein: recombinant; tags: N-terminal GST; dsDNA, one strand shown
# Sequence of SPIB (Q01892 whole entry): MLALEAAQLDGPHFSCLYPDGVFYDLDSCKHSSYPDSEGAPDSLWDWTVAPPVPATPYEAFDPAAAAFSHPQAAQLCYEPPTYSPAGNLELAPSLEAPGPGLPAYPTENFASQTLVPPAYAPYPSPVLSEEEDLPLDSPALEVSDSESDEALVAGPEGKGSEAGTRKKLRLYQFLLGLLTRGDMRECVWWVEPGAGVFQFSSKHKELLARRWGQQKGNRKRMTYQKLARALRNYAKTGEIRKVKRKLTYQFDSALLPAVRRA
# In short: as §1
# ELK3 = molecular target: T6, ELK3 (Homo sapiens, UniProt P41970 1-407); conditions: protein: recombinant; tags: N-terminal GST; dsDNA, one strand shown
# T6 sequence: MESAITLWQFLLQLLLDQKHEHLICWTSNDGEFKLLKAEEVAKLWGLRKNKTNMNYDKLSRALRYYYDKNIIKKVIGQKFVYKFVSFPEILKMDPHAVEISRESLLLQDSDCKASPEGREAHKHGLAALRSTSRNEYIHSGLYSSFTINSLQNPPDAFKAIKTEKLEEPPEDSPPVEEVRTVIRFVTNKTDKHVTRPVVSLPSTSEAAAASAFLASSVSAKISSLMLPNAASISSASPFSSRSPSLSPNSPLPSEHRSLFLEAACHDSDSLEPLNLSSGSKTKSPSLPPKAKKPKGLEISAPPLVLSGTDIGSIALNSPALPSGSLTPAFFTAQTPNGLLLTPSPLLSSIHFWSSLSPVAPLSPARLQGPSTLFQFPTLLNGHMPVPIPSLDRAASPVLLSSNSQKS
# In short: as §1
# FEV = molecular target: T7, FEV (Homo sapiens, UniProt Q99581 1-238); conditions: protein: recombinant; tags: N-terminal GST; dsDNA, one strand shown
# T7 sequence: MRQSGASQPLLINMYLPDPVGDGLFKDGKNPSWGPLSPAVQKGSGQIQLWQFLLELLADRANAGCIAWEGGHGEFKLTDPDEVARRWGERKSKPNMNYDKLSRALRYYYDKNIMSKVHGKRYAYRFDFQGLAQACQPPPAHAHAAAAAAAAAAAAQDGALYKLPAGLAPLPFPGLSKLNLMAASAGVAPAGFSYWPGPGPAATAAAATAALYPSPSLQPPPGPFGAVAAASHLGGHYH
# In short: as §1
# ETV5 = ETV5 (Homo sapiens, UniProt P41161 1-510); conditions: protein: recombinant; tags: N-terminal GST; dsDNA, one strand shown
# Sequence of ETV5 (P41161 whole entry): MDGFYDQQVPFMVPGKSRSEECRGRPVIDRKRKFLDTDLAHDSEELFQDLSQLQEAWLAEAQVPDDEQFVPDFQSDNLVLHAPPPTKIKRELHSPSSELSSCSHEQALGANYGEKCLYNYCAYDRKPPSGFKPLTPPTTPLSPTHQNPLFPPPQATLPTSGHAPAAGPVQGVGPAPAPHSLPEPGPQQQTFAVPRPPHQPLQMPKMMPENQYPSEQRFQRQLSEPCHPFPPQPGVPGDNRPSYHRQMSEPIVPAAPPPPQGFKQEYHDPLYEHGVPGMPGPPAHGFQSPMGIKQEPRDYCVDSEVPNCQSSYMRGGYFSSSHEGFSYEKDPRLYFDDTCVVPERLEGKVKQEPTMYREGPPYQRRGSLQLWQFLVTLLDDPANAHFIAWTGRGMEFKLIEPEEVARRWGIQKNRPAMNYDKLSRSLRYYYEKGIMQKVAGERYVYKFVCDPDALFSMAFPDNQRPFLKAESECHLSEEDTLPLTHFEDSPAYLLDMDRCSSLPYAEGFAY
# In short: as §1
# HSF1 = HSF1 (Homo sapiens, UniProt Q00613 1-529); conditions: protein: recombinant; tags: N-terminal GST; chain copies: 3; dsDNA, one strand shown
# Sequence of HSF1 (Q00613 whole entry): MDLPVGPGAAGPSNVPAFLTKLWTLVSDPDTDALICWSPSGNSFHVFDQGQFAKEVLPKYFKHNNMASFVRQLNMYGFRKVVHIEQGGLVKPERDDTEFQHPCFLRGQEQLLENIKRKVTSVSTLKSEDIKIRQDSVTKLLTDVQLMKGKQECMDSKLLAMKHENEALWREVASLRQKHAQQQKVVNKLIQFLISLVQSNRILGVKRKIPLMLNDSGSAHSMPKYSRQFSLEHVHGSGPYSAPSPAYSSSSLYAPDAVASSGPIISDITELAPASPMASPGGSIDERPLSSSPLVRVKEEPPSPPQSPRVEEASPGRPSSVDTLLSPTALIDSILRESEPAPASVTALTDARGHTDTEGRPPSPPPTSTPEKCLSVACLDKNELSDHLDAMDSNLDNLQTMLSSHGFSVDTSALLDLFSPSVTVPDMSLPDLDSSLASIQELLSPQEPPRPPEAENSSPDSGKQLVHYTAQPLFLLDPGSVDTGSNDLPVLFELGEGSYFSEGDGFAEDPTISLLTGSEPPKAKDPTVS
# In short: as §1
# SPIC = molecular target: T8, SPIC (Homo sapiens, UniProt Q8N5J4 1-248); conditions: protein: recombinant; tags: N-terminal GST; dsDNA, one strand shown
# T8 sequence: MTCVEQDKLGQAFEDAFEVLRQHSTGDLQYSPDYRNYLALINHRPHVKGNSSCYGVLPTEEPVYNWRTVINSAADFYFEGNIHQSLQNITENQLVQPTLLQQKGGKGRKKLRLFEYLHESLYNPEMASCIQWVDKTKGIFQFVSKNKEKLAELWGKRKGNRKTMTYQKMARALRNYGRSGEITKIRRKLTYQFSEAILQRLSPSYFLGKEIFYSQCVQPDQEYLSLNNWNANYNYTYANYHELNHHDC
# In short: as §1
# ELF4 = ELF4 (Homo sapiens, UniProt Q99607 1-663); conditions: protein: recombinant; tags: N-terminal GST; dsDNA, one strand shown
# Sequence of ELF4 (Q99607 whole entry): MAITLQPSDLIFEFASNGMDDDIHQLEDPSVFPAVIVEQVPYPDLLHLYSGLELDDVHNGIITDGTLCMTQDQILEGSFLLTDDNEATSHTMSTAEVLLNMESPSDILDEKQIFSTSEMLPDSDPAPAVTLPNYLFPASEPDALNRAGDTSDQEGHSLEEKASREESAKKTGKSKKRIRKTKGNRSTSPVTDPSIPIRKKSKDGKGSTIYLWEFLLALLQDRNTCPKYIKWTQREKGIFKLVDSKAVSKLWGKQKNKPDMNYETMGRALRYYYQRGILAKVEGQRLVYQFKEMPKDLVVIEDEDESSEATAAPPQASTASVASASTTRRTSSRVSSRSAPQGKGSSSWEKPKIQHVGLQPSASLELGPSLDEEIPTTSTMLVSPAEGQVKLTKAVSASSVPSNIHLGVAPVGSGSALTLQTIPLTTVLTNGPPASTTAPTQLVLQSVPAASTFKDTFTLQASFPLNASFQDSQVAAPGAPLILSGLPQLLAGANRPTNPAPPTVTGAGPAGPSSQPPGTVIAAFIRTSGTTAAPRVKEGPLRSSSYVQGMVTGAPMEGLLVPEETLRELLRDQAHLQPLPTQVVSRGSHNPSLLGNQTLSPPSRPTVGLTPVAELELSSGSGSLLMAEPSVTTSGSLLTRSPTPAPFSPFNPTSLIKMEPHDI
# In short: as §1
# ELK4 = molecular target: T9, ELK4 (Homo sapiens, UniProt P28324-2 1-405); conditions: protein: recombinant; tags: N-terminal GST; dsDNA, one strand shown
# T9 sequence: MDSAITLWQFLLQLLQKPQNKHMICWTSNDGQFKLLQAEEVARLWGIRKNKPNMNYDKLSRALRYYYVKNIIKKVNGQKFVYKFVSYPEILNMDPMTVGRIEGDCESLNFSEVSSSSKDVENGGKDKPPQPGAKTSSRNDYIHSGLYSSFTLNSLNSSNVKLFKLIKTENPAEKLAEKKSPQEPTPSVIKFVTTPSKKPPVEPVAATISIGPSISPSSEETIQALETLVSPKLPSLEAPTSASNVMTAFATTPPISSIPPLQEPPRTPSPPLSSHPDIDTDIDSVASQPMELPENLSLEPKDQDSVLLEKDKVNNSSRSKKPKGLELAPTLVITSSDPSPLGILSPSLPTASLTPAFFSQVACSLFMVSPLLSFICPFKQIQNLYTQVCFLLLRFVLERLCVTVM
# In short: as §1
# ETV2 = molecular target: T10, ETV2 (Homo sapiens, UniProt O00321 1-342); conditions: protein: recombinant; tags: N-terminal GST; dsDNA, one strand shown
# T10 sequence: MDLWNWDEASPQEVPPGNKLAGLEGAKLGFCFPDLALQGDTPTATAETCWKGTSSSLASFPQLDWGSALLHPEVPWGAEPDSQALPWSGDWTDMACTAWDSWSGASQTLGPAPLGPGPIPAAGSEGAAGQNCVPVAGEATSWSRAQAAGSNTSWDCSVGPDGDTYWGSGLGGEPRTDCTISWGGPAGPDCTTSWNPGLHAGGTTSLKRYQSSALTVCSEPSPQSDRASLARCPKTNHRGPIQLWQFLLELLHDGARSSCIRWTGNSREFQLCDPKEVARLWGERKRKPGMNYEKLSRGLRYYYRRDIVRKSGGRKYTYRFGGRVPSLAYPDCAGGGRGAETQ
# In short: as §1
# ELF3 = molecular target: T11, ELF3 (Homo sapiens, UniProt P78545 1-371); conditions: protein: recombinant; tags: N-terminal GST; dsDNA, one strand shown
# T11 sequence: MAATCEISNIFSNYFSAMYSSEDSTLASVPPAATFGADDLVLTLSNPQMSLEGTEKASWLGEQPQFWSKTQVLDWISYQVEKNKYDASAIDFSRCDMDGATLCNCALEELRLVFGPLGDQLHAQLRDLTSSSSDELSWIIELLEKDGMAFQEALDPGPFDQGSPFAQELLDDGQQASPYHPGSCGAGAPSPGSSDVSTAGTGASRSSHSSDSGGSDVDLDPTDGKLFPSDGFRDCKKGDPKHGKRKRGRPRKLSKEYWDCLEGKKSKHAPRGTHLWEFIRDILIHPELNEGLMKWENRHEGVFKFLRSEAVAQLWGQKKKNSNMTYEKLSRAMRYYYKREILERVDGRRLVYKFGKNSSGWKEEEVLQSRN
# In short: as §1
# CRX = CRX (Homo sapiens, UniProt O43186 1-299); conditions: protein: recombinant; tags: N-terminal GST; dsDNA, one strand shown
# Sequence of CRX (O43186 whole entry): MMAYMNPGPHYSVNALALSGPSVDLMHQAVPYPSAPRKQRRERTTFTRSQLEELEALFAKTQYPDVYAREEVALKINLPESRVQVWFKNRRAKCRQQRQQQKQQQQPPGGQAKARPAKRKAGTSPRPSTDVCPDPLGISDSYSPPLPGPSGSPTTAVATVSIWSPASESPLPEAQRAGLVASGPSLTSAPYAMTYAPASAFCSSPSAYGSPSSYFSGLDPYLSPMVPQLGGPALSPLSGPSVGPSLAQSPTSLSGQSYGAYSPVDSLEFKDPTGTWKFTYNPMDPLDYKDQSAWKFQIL
# In short: as §1
# ETV1 = ETV1 (Homo sapiens, UniProt P50549 1-477); conditions: protein: recombinant; tags: N-terminal GST; dsDNA, one strand shown
# Sequence of ETV1 (P50549 whole entry): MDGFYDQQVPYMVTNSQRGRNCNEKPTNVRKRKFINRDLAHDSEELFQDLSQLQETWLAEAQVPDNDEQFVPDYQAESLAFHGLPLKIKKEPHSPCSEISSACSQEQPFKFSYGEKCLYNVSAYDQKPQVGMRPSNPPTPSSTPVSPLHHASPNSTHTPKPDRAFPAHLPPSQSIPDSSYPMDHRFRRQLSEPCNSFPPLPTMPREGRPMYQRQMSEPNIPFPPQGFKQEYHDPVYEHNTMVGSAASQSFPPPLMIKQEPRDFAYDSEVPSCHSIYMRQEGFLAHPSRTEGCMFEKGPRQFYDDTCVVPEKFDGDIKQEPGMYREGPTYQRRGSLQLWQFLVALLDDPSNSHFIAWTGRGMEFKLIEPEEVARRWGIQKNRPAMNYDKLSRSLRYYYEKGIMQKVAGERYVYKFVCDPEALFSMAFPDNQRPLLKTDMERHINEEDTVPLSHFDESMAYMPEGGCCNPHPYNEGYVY
# In short: as §1
sequence,measurement,setting,value
CGACAA,binding signal,FLI1,"1.17 fold enrichment (6-mer frequency, TF over GST control)"
same,binding signal,ELK1,"1.09 fold enrichment (6-mer frequency, TF over GST control)"
same,binding signal,GABPA,"1.26 fold enrichment (6-mer frequency, TF over GST control)"
same,binding signal,ERG,"1.17 fold enrichment (6-mer frequency, TF over GST control)"
same,binding signal,ELF1,"1.21 fold enrichment (6-mer frequency, TF over GST control)"
same,binding signal,EHF,"1.24 fold enrichment (6-mer frequency, TF over GST control)"
same,binding signal,SPI1,"1.12 fold enrichment (6-mer frequency, TF over GST control)"
same,binding signal,SPIB,"1.2 fold enrichment (6-mer frequency, TF over GST control)"
same,binding signal,ELK3,"1.07 fold enrichment (6-mer frequency, TF over GST control)"
same,binding signal,FEV,"1.3 fold enrichment (6-mer frequency, TF over GST control)"
same,binding signal,ETV5,"1.24 fold enrichment (6-mer frequency, TF over GST control)"
same,binding signal,HSF1,"1.12 fold enrichment (6-mer frequency, TF over GST control)"
same,binding signal,SPIC,"1.15 fold enrichment (6-mer frequency, TF over GST control)"
same,binding signal,ELF4,"1.18 fold enrichment (6-mer frequency, TF over GST control)"
same,binding signal,ELK4,"1.13 fold enrichment (6-mer frequency, TF over GST control)"
same,binding signal,ETV2,"1.08 fold enrichment (6-mer frequency, TF over GST control)"
same,binding signal,ELF3,"1.17 fold enrichment (6-mer frequency, TF over GST control)"
same,binding signal,CRX,"1.03 fold enrichment (6-mer frequency, TF over GST control)"
same,binding signal,ETV1,"1.18 fold enrichment (6-mer frequency, TF over GST control)"
